# The supplement of paper PMC8728848
# Only a selection was taken, and the strongest signals are over-represented in it overall.
# B1: Epa13 (Candida glabrata) (protein)
# chain: MGSSHHHHHHSSGLVPRGSHMASDSSENGYAHGCSPSIRAKLKPGLSMEIYSYALRPTDDHCWDSAYLDPMFPRTGYLTHKLLGKAEGIIGPLNFLAKNPACIPAVSTLPLAFHFPKPFTITNFTMLLYGYLSPKKTGKYTFKLLADDLLLMNFGADNAFDCCSHDATKDNIGEYVAYSVWPGVNKNVTVYLESGIYYPLRLFFNNRDAIAQLDFAYYFNDSPIRQTDFSGMFFSIPDSVKCPANI
# Legend:
# Assay in all cases: glycan array binding signal (z-score within array); higher = stronger binding
# Conditions in all cases: glycan notation: IUPAC condensed, linker removed
# [1] = molecular target: Fuc(a1-2)Gal(b1-3)GalNAc(b1-3)Gal
# Summary of the method: (§1)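 The Consortium for Functional Glycomics database supplied 3228 glycan arrays, of which those lacking an available protein sequence were dropped. The binding signal, a within-array Z-score, was averaged across arrays of the same protein sequence and across linkers. Negative scores can be read as non-binding.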
# [2] = molecular target: Fuc(a1-2)Gal(b1-3)[Fuc(a1-4)]GlcNAc(b1-3)[Fuc(a1-3)[Gal(b1-4)]GlcNAc(b1-6)]Gal(b1-4)Glc
# Summary of the method: as §1
# [3] = molecular target: Fuc(a1-2)Gal(b1-4)GlcNAc(b1-2)Man
# Summary of the method: as §1
# [4] = molecular target: Fuc(a1-2)Gal(b1-4)[Fuc(a1-3)]GlcNAc(b1-3)GalNAc
# Summary of the method: as §1
# [5] = molecular target: Fuc(a1-2)Gal(b1-4)[Fuc(a1-3)]GlcNAc(b1-3)[Neu5Ac(a2-6)Gal(b1-4)GlcNAc(b1-6)]Gal(b1-4)Glc
# Summary of the method: as §1
# [6] = molecular target: Fuc(a1-2)[Gal(a1-3)]Gal(b1-4)Glc
# Summary of the method: as §1
# [7] = molecular target: Fuc(a1-2)[Gal(a1-3)]Gal(b1-4)[Fuc(a1-3)]GlcNAc
# Summary of the method: as §1
# [8] = molecular target: Fuc(a1-2)[Gal(a1-4)]Gal(b1-4)GlcNAc
# Summary of the method: as §1
# [9] = molecular target: Fuc(a1-2)[GalNAc(a1-4)]Gal(b1-4)GlcNAc
# Summary of the method: as §1
# [10] = molecular target: Fuc(a1-3)[Gal(b1-4)]GlcNAc
# Summary of the method: as §1
# [11] = molecular target: Fuc(a1-3)[Gal(b1-4)]GlcNAc(b1-2)Man
# Summary of the method: as §1
# [12] = molecular target: Fuc(a1-3)[Gal(b1-4)]GlcNAc(b1-3)Gal(b1-4)[Fuc(a1-3)]GlcNAc(b1-3)Gal(b1-4)[Fuc(a1-3)]GlcNAc
# Summary of the method: as §1
# [13] = molecular target: Fuc(a1-3)[Gal3S(b1-4)]GlcNAc
# Summary of the method: as §1
# [14] = molecular target: Gal(a1-3)Gal(b1-3)GlcNAc(b1-6)GalNAc
# Summary of the method: as §1
# [15] = molecular target: Gal(a1-3)Gal(b1-4)GlcNAc(b1-2)Man
# Summary of the method: as §1
# [16] = molecular target: Gal(a1-3)Gal(b1-4)GlcNAc(b1-2)Man(a1-3)[Gal(a1-3)Gal(b1-4)GlcNAc(b1-2)Man(a1-6)]Man(b1-4)GlcNAc(b1-4)GlcNAc
# Summary of the method: as §1
# [17] = molecular target: Gal(a1-3)Gal(b1-4)GlcNAc(b1-3)GalNAc
# Summary of the method: as §1
# [18] = molecular target: Gal(a1-3)[Gal(a1-4)]Gal(b1-4)GlcNAc
# Summary of the method: as §1
# [19] = molecular target: Gal(a1-4)Gal(b1-3)GlcNAc(b1-2)Man(a1-3)[Gal(a1-4)Gal(b1-3)GlcNAc(b1-2)Man(a1-6)]Man(b1-4)GlcNAc(b1-4)GlcNAc
# Summary of the method: as §1
# Gal(a1-4)Gal(b1-4)Glc = molecular target: Gal(a1-4)Gal(b1-4)Glc
# Summary of the method: as §1
# Gal(a1-4)Gal(b1-4)GlcNAc = molecular target: Gal(a1-4)Gal(b1-4)GlcNAc
# Summary of the method: as §1
# [20] = molecular target: Gal(a1-4)Gal(b1-4)GlcNAc(b1-2)Man(a1-3)[Gal(a1-4)Gal(b1-4)GlcNAc(b1-2)Man(a1-6)]Man(b1-4)GlcNAc(b1-4)GlcNAc
# Summary of the method: as §1
# Gal(a1-4)GlcNAc = molecular target: Gal(a1-4)GlcNAc
# Summary of the method: as §1
# Gal(a1-6)Glc = molecular target: Gal(a1-6)Glc
# Summary of the method: as §1
# Gal(b1-2)Gal = molecular target: Gal(b1-2)Gal
# Summary of the method: as §1
# [21] = molecular target: Gal(b1-3)GalNAc(a1-3)[Fuc(a1-2)]Gal(b1-4)GlcNAc
# Summary of the method: as §1
# [22] = molecular target: Gal(b1-3)GlcNAc(b1-3)Gal(b1-4)GlcNAc
# Summary of the method: as §1
# [23] = molecular target: Gal(b1-3)GlcNAc(b1-6)Gal(b1-4)GlcNAc
# Summary of the method: as §1
# [24] = molecular target: Gal(b1-3)GlcNAc(b1-6)[Gal(b1-3)]GalNAc
# Summary of the method: as §1
# Gal(b1-4)Glc6S = molecular target: Gal(b1-4)Glc6S
# Summary of the method: as §1
# [25] = molecular target: Gal(b1-4)GlcNAc(a1-6)Gal(b1-4)GlcNAc
# Summary of the method: as §1
# [26] = molecular target: Gal(b1-4)GlcNAc(b1-2)[Gal(b1-4)GlcNAc(b1-6)]Man(a1-6)[GlcNAc(b1-4)][Gal(b1-4)GlcNAc(b1-2)[Gal(b1-4)GlcNAc(b1-4)]Man(a1-3)]Man(b1-4)GlcNAc(b1-4)[Fuc(a1-6)]GlcNAc
# Summary of the method: as §1
# [27] = molecular target: Gal(b1-4)GlcNAc(b1-3)Gal(b1-4)GlcNAc
# Summary of the method: as §1
# Gal4S6S(b1-4)GlcNAc = molecular target: Gal4S6S(b1-4)GlcNAc
# Summary of the method: as §1
# Gal6S(b1-4)GlcNAc = molecular target: Gal6S(b1-4)GlcNAc
# Summary of the method: as §1
# Gal6S(b1-4)GlcNAc6S = molecular target: Gal6S(b1-4)GlcNAc6S
# Summary of the method: as §1
# [28] = molecular target: GalNAc(b1-3)Gal(a1-4)Gal(b1-4)GlcNAc
# Summary of the method: as §1
# Glc(a1-4)Glc = molecular target: Glc(a1-4)Glc
# Summary of the method: as §1
# [29] = molecular target: GlcNAc(a1-4)Gal(b1-4)GlcNAc(b1-3)Gal(b1-4)GlcNAc
# Summary of the method: as §1
# [30] = molecular target: GlcNAc(a1-4)Gal(b1-4)GlcNAc(b1-3)Gal(b1-4)[Fuc(a1-3)]GlcNAc(b1-3)Gal(b1-4)[Fuc(a1-3)]GlcNAc
# Summary of the method: as §1
# [31] = molecular target: GlcNAc(b1-2)Man(a1-3)[GlcNAc(b1-4)][GlcNAc(b1-2)Man(a1-6)]Man(b1-4)GlcNAc(b1-4)[Fuc(a1-6)]GlcNAc
# Summary of the method: as §1
# [32] = molecular target: GlcNAc(b1-2)[GlcNAc(b1-4)]Man(a1-3)[GlcNAc(b1-2)Man(a1-6)]Man(b1-4)GlcNAc(b1-4)GlcNAc
# Summary of the method: as §1
# [33] = molecular target: GlcNAc(b1-2)[GlcNAc(b1-4)]Man(a1-3)[GlcNAc(b1-4)][GlcNAc(b1-2)Man(a1-6)]Man(b1-4)GlcNAc(b1-4)GlcNAc
# Summary of the method: as §1
# GlcNAc(b1-3)Gal = molecular target: GlcNAc(b1-3)Gal
# Summary of the method: as §1
# [34] = molecular target: GlcNAc(b1-3)Gal(b1-4)GlcNAc(b1-2)[GlcNAc(b1-3)Gal(b1-4)GlcNAc(b1-6)]Man(a1-6)[GlcNAc(b1-3)Gal(b1-4)GlcNAc(b1-2)Man(a1-3)]Man(b1-4)GlcNAc(b1-4)GlcNAc
# Summary of the method: as §1
# [35] = molecular target: Neu5Ac(a2-3)Gal(b1-4)GlcNAc(b1-2)Man(a1-3)[Neu5Ac(a2-6)Gal(b1-4)GlcNAc(b1-2)Man(a1-6)]Man(b1-4)GlcNAc(b1-4)GlcNAc
# Summary of the method: as §1
# [36] = molecular target: Neu5Ac(a2-3)Gal6S(b1-4)[Fuc(a1-3)]GlcNAc
# Summary of the method: as §1
# [37] = molecular target: Neu5Ac(a2-6)Gal(b1-4)GlcNAc(b1-2)Man(a1-3)[GlcNAc(b1-2)Man(a1-6)]Man(b1-4)GlcNAc(b1-4)GlcNAc
# Summary of the method: as §1
# [38] = molecular target: Neu5Ac(a2-6)Gal(b1-4)GlcNAc(b1-3)Gal(b1-4)GlcNAc
# Summary of the method: as §1
# [39] = molecular target: Neu5Ac(a2-6)Gal(b1-4)GlcNAc(b1-3)Gal(b1-4)GlcNAc(b1-3)GalNAc
# Summary of the method: as §1
# [40] = molecular target: Neu5Ac(a2-6)Gal(b1-4)GlcNAc(b1-6)[Gal(b1-3)]GalNAc
# Summary of the method: as §1
# [41] = molecular target: Neu5Ac(a2-8)Neu5Ac(a2-3)Gal(b1-4)GlcNAc
# Summary of the method: as §1
# Neu5Ac(b2-6)GalNAc = molecular target: Neu5Ac(b2-6)GalNAc
# Summary of the method: as §1
binder,measurement,setting,value
B1,glycan array binding signal (z-score),[1],0.112
same,glycan array binding signal (z-score),[2],-0.604
same,glycan array binding signal (z-score),[3],0.385
same,glycan array binding signal (z-score),[4],2.14
same,glycan array binding signal (z-score),[5],-0.526
same,glycan array binding signal (z-score),[6],-0.047
same,glycan array binding signal (z-score),[7],0.02
same,glycan array binding signal (z-score),[8],9.27
same,glycan array binding signal (z-score),[9],-0.453
same,glycan array binding signal (z-score),[10],-0.454
same,glycan array binding signal (z-score),[11],-0.124
same,glycan array binding signal (z-score),[12],-0.429
same,glycan array binding signal (z-score),[13],-0.351
same,glycan array binding signal (z-score),[14],1.13
same,glycan array binding signal (z-score),[15],0.125
same,glycan array binding signal (z-score),[16],4.93
same,glycan array binding signal (z-score),[17],0.561
same,glycan array binding signal (z-score),[18],1.47
same,glycan array binding signal (z-score),[19],4.04
same,glycan array binding signal (z-score),Gal(a1-4)Gal(b1-4)Glc,3.52
same,glycan array binding signal (z-score),Gal(a1-4)Gal(b1-4)GlcNAc,4.15
same,glycan array binding signal (z-score),[20],5.18
same,glycan array binding signal (z-score),Gal(a1-4)GlcNAc,7.08
same,glycan array binding signal (z-score),Gal(a1-6)Glc,13.2
same,glycan array binding signal (z-score),Gal(b1-2)Gal,4.04
same,glycan array binding signal (z-score),[21],-0.314
same,glycan array binding signal (z-score),[22],-0.418
same,glycan array binding signal (z-score),[23],-0.113
same,glycan array binding signal (z-score),[24],-0.014
same,glycan array binding signal (z-score),Gal(b1-4)Glc6S,0.255
same,glycan array binding signal (z-score),[25],0.075
same,glycan array binding signal (z-score),[26],-0.476
same,glycan array binding signal (z-score),[27],-0.291
same,glycan array binding signal (z-score),Gal4S6S(b1-4)GlcNAc,-0.32
same,glycan array binding signal (z-score),Gal6S(b1-4)GlcNAc,0.111
same,glycan array binding signal (z-score),Gal6S(b1-4)GlcNAc6S,2.69
same,glycan array binding signal (z-score),[28],-0.05
same,glycan array binding signal (z-score),Glc(a1-4)Glc,-0.521
same,glycan array binding signal (z-score),[29],0.04
same,glycan array binding signal (z-score),[30],-0.218
same,glycan array binding signal (z-score),[31],0.145
same,glycan array binding signal (z-score),[32],-0.393
same,glycan array binding signal (z-score),[33],-0.299
same,glycan array binding signal (z-score),GlcNAc(b1-3)Gal,-0.445
same,glycan array binding signal (z-score),[34],0.485
same,glycan array binding signal (z-score),[35],-0.354
same,glycan array binding signal (z-score),[36],-0.54
same,glycan array binding signal (z-score),[37],-0.413
same,glycan array binding signal (z-score),[38],-0.07
same,glycan array binding signal (z-score),[39],-0.142
same,glycan array binding signal (z-score),[40],-0.381
same,glycan array binding signal (z-score),[41],-0.449
same,glycan array binding signal (z-score),Neu5Ac(b2-6)GalNAc,-0.624
